Screening results as filed in PubChem.
Sampled rows, rich in hits. Any-hit rate of the full collection: about 3.5%.
MITF primary – inhibitors of human MITF; O75030; AlphaScreen MITF homodimerization, bead proximity signal; inhibition, % at 2.6 µM; 650,000 compounds, 0.91% hits; in the data active means inhibition above about 50%;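 further: 0% = vehicle wells with protein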
Target sequence (O75030 whole entry, looked up): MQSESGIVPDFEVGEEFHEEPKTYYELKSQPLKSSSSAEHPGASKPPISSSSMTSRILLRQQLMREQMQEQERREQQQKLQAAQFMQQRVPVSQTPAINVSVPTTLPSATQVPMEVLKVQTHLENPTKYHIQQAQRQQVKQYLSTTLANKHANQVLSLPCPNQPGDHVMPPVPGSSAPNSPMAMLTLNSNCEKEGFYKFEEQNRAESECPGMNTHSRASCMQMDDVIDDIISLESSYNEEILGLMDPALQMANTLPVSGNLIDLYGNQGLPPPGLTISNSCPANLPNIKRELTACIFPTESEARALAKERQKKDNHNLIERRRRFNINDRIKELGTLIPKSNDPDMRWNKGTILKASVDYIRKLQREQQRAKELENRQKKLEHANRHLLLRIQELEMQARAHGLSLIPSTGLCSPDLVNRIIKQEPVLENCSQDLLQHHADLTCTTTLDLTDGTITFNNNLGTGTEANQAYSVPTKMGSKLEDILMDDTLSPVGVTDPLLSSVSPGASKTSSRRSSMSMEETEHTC
TEAD-YAP inh – TEAD-YAP interaction inhibition | HEK-TIYL cells, TEAD-Gal4/YAP UAS-luciferase luminescence | inhibition, % at 9.12 µM | 640,000 compounds, 1.4% hits; in the data active means inhibition above about 32%;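 further: 0% = median of test compound wells and 100% = reference inhibitor wells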
GPR151 ag – activates the human receptor GPR151. PathHunter beta-arrestin GPR151 cells, luminescence. Q8TDV0. AID 1508602. activation, % at 11.2 µM. 650,000 compounds, 1% hits; in the data active means activation above about 4.9%;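 further: 0% = median of compound wells and 100% = cells with positive control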
FBW7 activator – activators of human E3 ligase FBW7 | Q969H0 | AlphaScreen FBW7–phospho-cyclin E peptide binding, activator screen | normalized activity (activation), % at 26.1 µM | 650,000 compounds, 0.13% hits | AID 1259310; in the data active means normalized activity above about 1.9%;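 further: purified mutant Fbw7 with reduced substrate affinity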
MITF inh conf – confirmation of human MITF inhibitors; shares compounds with MITF primary; AlphaScreen MITF homodimerization, biotin/His-MITF beads; inhibition, % at 2.6 µM; 4,700 compounds, 16% hits;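 active means inhibition above a cutoff derived from the DMSO control wells, cut at about 28% in these data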;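 further: 0% = MITF dimer wells with DMSO only; inhibitors lower the bead chemiluminescence by keeping MITF from dimerizing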
AlphaScreen DR – AlphaScreen optical interference, dose response counter-screen. IC50, µM. 480 compounds, 6% hits. shares compounds with MITF primary. AlphaScreen optical interference counterscreen, cell-free; call rule not given here
AlphaScreen intf2 – AlphaScreen optical interference, counter-screen; shares compounds with MITF primary; LysRS AlphaScreen counterscreen, signal interference, triplicate; inhibition, % at 2.6 µM; 4,700 compounds, 7.6% hits;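 active means inhibition above a cutoff derived from the DMSO control wells, cut at about 30% in these data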
Starred values were filed as active, the others as inactive; nt = not tested or not shown.

SMILES | MITF primary | TEAD-YAP inh | GPR151 ag | FBW7 activator | MITF inh conf | AlphaScreen intf2 | others
O=C(NCC(c1ccco1)S(=O)(=O)c1cccs1)c1ccco1 (configuration not stated) | 21 | -1 | 0 | 1 | nt | nt
Cc1cc(-c2cnc(C)nc2C2CCCN(Cc3cccnc3)C2)on1 (configuration not stated) | 53* | 4 | 1 | 0 | 9 | 9
COc1nc(NCc2cccnc2)nc(-c2c(C)nn(C)c2C)n1 | 20 | -4 | 1 | 0 | nt | nt
Cc1cc2oc3c(c(=O)c2cc1C)C(c1cccnc1)N(CCCN(C)C)C3=O (configuration not stated) | 83* | -4 | -1 | 0 | -7 | -4
O=C(NCc1ccco1)c1ccc(Cn2c(=S)[nH]c3ccsc3c2=O)cc1 | 22 | -2 | 0 | 1 | nt | nt
CC(C)CC(=O)N1CCN(CCCc2ccccc2)CC1 | 52* | 12 | 0 | 0 | 6 | 2
CC(=O)NS(=O)(=O)c1ccc(NC(=O)COc2ccc(C)cc2)cc1 | -12 | 0 | 1 | 0 | nt | nt
CN1CCN(CC(=O)NCc2ccc3c(c2)OCO3)CC1 | 83* | 10 | 0 | 0 | 6 | 18
O=C(CC(=O)c1ccco1)Nc1cc(Cl)ccc1Cl | 56* | -20 | -1 | 0 | 0 | 15
CCN1CCN(CCCOc2ccccc2-c2ccccc2)CC1 | 60* | 11 | 1 | 0 | 7 | 10
Cc1ccc(NCc2ccccn2)c(Br)c1 | 59* | -58 | -1 | 1 | 10 | 16
CN1CCN(S(=O)(=O)c2ccc(NC3CCCC3)c([N+](=O)[O-])c2)CC1 | 17 | 0 | 3 | 0 | nt | nt
COc1ccc(C(=O)CSc2nc3sc4c(c3c(=O)n2-c2ccccc2)CCC4)cc1OC | -2 | 14 | 1 | 0 | nt | nt
O=C(OCCOc1ccc(Br)cc1)c1cccnc1Cl | -6 | 4 | 1 | 0 | nt | nt
O=C1CS/C(=N/N=C/c2ccccc2)N1 | 0 | -1 | -1 | 0 | nt | nt
Cc1occc1-c1nnc(SCC(=O)c2ccc(NC(=O)CC(C)C)cc2)o1 | 0 | 0 | 1 | 0 | nt | nt
COc1ccc(OC)c(S(=O)(=O)c2cc(OC)ccc2OC)c1 | 5 | -1 | 0 | 0 | nt | nt
NNc1nnc(Cc2ccccc2)c(=O)[nH]1 | 29 | 3 | 0 | 0 | nt | nt
CN(C(=O)CCNC(=O)Cn1cnc2ccccc2c1=O)c1ccccc1Cl | -10 | -5 | 0 | 0 | nt | nt
CCOc1ccc(/C=C/c2c([N+](=O)[O-])c(=O)n(C)c(=O)n2C)cc1 | -4 | 13 | 1 | 0 | nt | nt
CC1(C)CC(=O)C2=C(C1)N(c1ccc(Br)cc1)C(N)=C(C#N)C2c1ccc(C(C)(C)C)s1 (configuration not stated) | 52* | -5 | -2 | 0 | 16 | 0
COc1cc(OC)cc(C(=O)N2CCN(Cc3ccccn3)CC2)c1 | 57* | -6 | -1 | 0 | 15 | 18
Fc1ccccc1CN1CCN(Cc2ccc3ccccc3c2)CC1 | 75* | 0 | -1 | 1 | -7 | 1
CN(C(=O)c1cccc(I)c1)c1ccccc1 | 10 | 6 | -1 | 0 | nt | nt
c1nc(N2CCCCCCC2)c2c3c(sc2n1)CCC3 | 9 | -2 | 0 | 0 | nt | nt
SMILES | MITF primary | TEAD-YAP inh | GPR151 ag | FBW7 activator | MITF inh conf | AlphaScreen intf2 | others
CN1CCN(CC(=O)N(c2ccccc2)c2ccc(O)cc2)CC1 | 75* | -3 | 2 | 0 | 12 | 16
O=C(NCC1CCC2(CCN(Cc3cnc(-c4ccccc4)s3)CC2)O1)c1cccnc1 (configuration not stated) | 70* | 26 | 0 | 0 | -4 | -8
O=C(Nc1cccc(C(F)(F)F)c1)c1cc(=O)c2ccccc2o1 | 0 | -5 | 0 | 0 | nt | nt
CC(C)n1cnc2c(NC3CCN(Cc4ccccc4)CC3)nc(-c3ccc(N4CCN(C)CC4)cc3)nc21 | 1 | 28 | 0 | 0 | nt | nt
COCCCNC(=O)/C(C#N)=C/c1cc(C)n(-c2ccc(C)cc2)c1C | 10 | 5 | 0 | 0 | nt | nt
COc1cccc(C(=O)N2CCN(Cc3cccc(Cl)c3)CC2)c1 | 52* | 13 | 0 | 0 | 50* | 18
O=C1N(C2Cc3ccccc3C2)C[C@@H]2C[C@@H](c3ccccn3)N3CCC[C@@]123 | -12 | 0 | -2 | 0 | nt | nt
COc1ccc(Br)cc1C1C2=C(CC(C)(C)CC2=O)N(CCN2CCOCC2)C2=C1C(=O)CC(C)(C)C2 | -1 | -2 | 0 | 0 | nt | nt
O=C1C2CCCCC2C(=O)N1Nc1nc2c(c(C(F)(F)F)n1)CCCCC2 (configuration not stated) | 8 | 0 | 1 | 0 | nt | nt
CCN1CCN(CCOc2cccc(Cl)c2Cl)CC1 | 72* | -2 | 2 | 0 | 8 | 14
C=CCNC(=O)/C(C#N)=C/c1c(Oc2cccc(C)c2)nc2ccccn2c1=O | 12 | 19 | -6 | 0 | nt | nt
CCN(CC(=O)Nc1nc2c(s1)C(=O)CC(C)(C)C2)c1ccccc1 | 12 | 9 | 1 | 0 | nt | nt
O=C1CC(Nc2ccc(Cl)cc2)C(=O)N1c1ccc(Cl)c(Cl)c1 (configuration not stated) | 5 | 5 | -1 | 0 | nt | nt
Cc1ccc(-c2ncn(-c3ccc(Nc4cc(-n5cnc(Nc6ccccc6)n5)c(F)cn4)cc3)n2)cn1 | 91* | -4 | -1 | 0 | 52* | -10 | AlphaScreen DR=>6.5
ClC1(Cl)CC1CNc1ncnc2sc3c(c12)CCC3 (configuration not stated) | 60* | 0 | 1 | 0 | 10 | 14
CC1CC(C)CN(S(=O)(=O)c2ccc(C(=O)Nc3sc4c(c3C(N)=O)CCCCC4)cc2)C1 (configuration not stated) | 71* | 5 | -1 | 0 | -5 | -4
O=C(CN1CCC(N2CCCCC2)CC1)Nc1ccc2c(c1)OCCO2 | 7 | -6 | 2 | 0 | nt | nt
O=C(Nc1ccc2c(c1)Nc1ccccc1CC2)c1ccccc1 | 8 | -14 | -1 | 0 | nt | nt
O=C(CCl)Nc1ccc2c(c1)OCCCO2 | 10 | 5 | 0 | 0 | nt | nt
CCOc1ccccc1N1CCN(Cc2cccc(OC)c2OC)CC1 | 23 | 8 | 1 | 0 | nt | nt
CCCS(=O)(=O)N1CC(=O)N(c2ccccc2CC)C(C)(C(=O)NC2CCCCC2)C1 (configuration not stated) | 8 | -1 | 0 | 0 | nt | nt
COc1cc(CN2CCN(C(=O)CC(C)C)CC2)c([N+](=O)[O-])cc1OC | 60* | -7 | -1 | 0 | 2 | -2
CCOC(=O)C1=C(C)NC2=C(C(=O)CC(c3ccc(Cl)cc3)C2)C1c1ccc(C)cc1 (configuration not stated) | -6 | 4 | 1 | 0 | nt | nt
NC(=O)c1oc2ccccc2c1NC(=O)c1sc2ccccc2c1Cl | 58* | 5 | 0 | 0 | 8 | 6
COc1ccc2c(c1)c(=O)oc1cc(OCC(=O)O)ccc12 | 4 | 2 | 1 | 0 | nt | nt
Fc1ccc(CN2CCN(Cc3cccc(Oc4ccccc4)c3)CC2)cc1 | 68* | 6 | 0 | 0 | 6 | 11
COc1ccc(CN2CCN(C(=O)c3ccc([N+](=O)[O-])cc3)CC2)cc1 | 60* | 7 | -1 | 0 | -20 | 2
